# Test results: PubChem BioAssay AID1159580 (chemical genetic matrix, 2015)
# The campaign covered roughly 5,500 compounds. About 2,000 (36%) were called active. About 18% were inconclusive and are not listed. The list shows a part of the results. A number with no mark means an inactive call. No stated cut-off is given here; in the data, active means normalized growth mostly below about 0.91 (no sharp cut-off); inconclusive means no clear call, values can overlap the other calls; inactive means mostly above about 0.92.
# Experiment: chemical genetic growth profiling, strain panel (AID 1159580);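 further: tested at 20 µM; growth read once vehicle control cultures reached saturation at 30 °C; 1 = growth at the plate median or of vehicle wells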
# Settings: growth OD
compound,measurement,setting,value
CC12CCC3C(CC=C4CC(O)CCC43C)C1CCC2=O (centres undefined),normalized growth,"S. cerevisiae deletion strains, locus YKL009W, strain mrt4, stronger effect = lower value",0.868 (active)
same,normalized growth,"S. cerevisiae deletion strains, locus YKL068W, stronger effect = lower value",1.02
same,normalized growth,"S. cerevisiae deletion strains, locus YKL085W, strain MDH1 (second series), stronger effect = lower value",0.983
same,normalized growth,"S. cerevisiae deletion strains, locus YKL085W, strain MDH1, stronger effect = lower value",0.983
same,normalized growth,"S. cerevisiae deletion strains, locus YKL160W, strain elf1, stronger effect = lower value",0.858 (active)
same,normalized growth,"S. cerevisiae deletion strains, locus YKL190W, strain CNB1, stronger effect = lower value",0.929
same,normalized growth,"S. cerevisiae deletion strains, locus YKR001C, strain vps1, stronger effect = lower value",1.01
same,normalized growth,"S. cerevisiae deletion strains, locus YKR026C, strain gcn3, stronger effect = lower value",1.03
same,normalized growth,"S. cerevisiae deletion strains, locus YKR091W, strain srl3, stronger effect = lower value",1.02
same,normalized growth,"S. cerevisiae deletion strains, locus YLL001W, strain dnm1, stronger effect = lower value",0.902 (active)
same,normalized growth,"S. cerevisiae deletion strains, locus YLL026W, stronger effect = lower value",0.88 (active)
same,normalized growth,"S. cerevisiae deletion strains, locus YLL041C, strain sdh2, stronger effect = lower value",0.999
same,normalized growth,"S. cerevisiae deletion strains, locus YLR027C, strain aat2, stronger effect = lower value",0.849 (active)
same,normalized growth,"S. cerevisiae deletion strains, locus YLR039C, strain RIC1, stronger effect = lower value",0.516 (active)
same,normalized growth,"S. cerevisiae deletion strains, locus YLR058C, strain SHM2, stronger effect = lower value",0.908
same,normalized growth,"S. cerevisiae deletion strains, locus YLR102C, strain apc9, stronger effect = lower value",1.02
same,normalized growth,"S. cerevisiae deletion strains, locus YLR221C, strain rsa3, stronger effect = lower value",0.779 (active)
same,normalized growth,"S. cerevisiae deletion strains, locus YLR258W, strain gsy2, stronger effect = lower value",0.939
same,normalized growth,"S. cerevisiae deletion strains, locus YLR262C, strain YPT6 (second series), stronger effect = lower value",0.441 (active)
same,normalized growth,"S. cerevisiae deletion strains, locus YLR268W, strain sec22, stronger effect = lower value",0.882 (active)
same,normalized growth,"S. cerevisiae deletion strains, locus YLR320W, strain mms22, stronger effect = lower value",0.429 (active)
same,normalized growth,"S. cerevisiae deletion strains, locus YLR330W, strain CHS5, stronger effect = lower value",0.929
same,normalized growth,"S. cerevisiae deletion strains, locus YLR342W, strain FKS1 (second series), stronger effect = lower value",0.781 (active)
same,normalized growth,"S. cerevisiae deletion strains, locus YLR342W, strain FKS1, stronger effect = lower value",0.932
same,normalized growth,"S. cerevisiae deletion strains, locus YLR357W, strain rsc2, stronger effect = lower value",1.1
same,normalized growth,"S. cerevisiae deletion strains, locus YLR370C, strain arc18, stronger effect = lower value",0.993
same,normalized growth,"S. cerevisiae deletion strains, locus YLR371W, strain rom2, stronger effect = lower value",1.07
same,normalized growth,"S. cerevisiae deletion strains, locus YLR384C, strain iki3, stronger effect = lower value",1.03
same,normalized growth,"S. cerevisiae deletion strains, locus YLR418C, strain cdc73, stronger effect = lower value",0.766 (active)
same,normalized growth,"S. cerevisiae deletion strains, locus YML016C, strain PPZ1, stronger effect = lower value",0.979
same,normalized growth,"S. cerevisiae deletion strains, locus YML032C, strain rad52, stronger effect = lower value",0.855 (active)
same,normalized growth,"S. cerevisiae deletion strains, locus YML120C, strain ndi1, stronger effect = lower value",0.92
same,normalized growth,"S. cerevisiae deletion strains, locus YML124C, strain tub3, stronger effect = lower value",1
same,normalized growth,"S. cerevisiae deletion strains, locus YMR058W, strain fet3, stronger effect = lower value",0.885 (active)
same,normalized growth,"S. cerevisiae deletion strains, locus YMR078C, strain ctf18, stronger effect = lower value",1.02
same,normalized growth,"S. cerevisiae deletion strains, locus YMR125W, strain sto1, stronger effect = lower value",0.971
same,normalized growth,"S. cerevisiae deletion strains, locus YMR129W, stronger effect = lower value",0.975
same,normalized growth,"S. cerevisiae deletion strains, locus YMR205C, strain PFK2, stronger effect = lower value",0.811 (active)
same,normalized growth,"S. cerevisiae deletion strains, locus YMR223W, strain ubp8, stronger effect = lower value",0.946
same,normalized growth,"S. cerevisiae deletion strains, locus YMR231W, strain pep5, stronger effect = lower value",0.989
same,normalized growth,"S. cerevisiae deletion strains, locus YMR263W, strain SAP30, stronger effect = lower value",0.976
same,normalized growth,"S. cerevisiae deletion strains, locus YMR307W, strain GAS1, stronger effect = lower value",1.11
same,normalized growth,"S. cerevisiae deletion strains, locus YNL067W, strain RPL9B, stronger effect = lower value",0.917
same,normalized growth,"S. cerevisiae deletion strains, locus YNL071W, strain lat1, stronger effect = lower value",0.513 (active)
same,normalized growth,"S. cerevisiae deletion strains, locus YNL153C, strain GIM3, stronger effect = lower value",0.887
same,normalized growth,"S. cerevisiae deletion strains, locus YNL209W, strain ssb2, stronger effect = lower value",0.927 (active)
same,normalized growth,"S. cerevisiae deletion strains, locus YNL233W, strain BNI4, stronger effect = lower value",0.889
same,normalized growth,"S. cerevisiae deletion strains, locus YNL248C, strain rpa49, stronger effect = lower value",0.777 (active)
same,normalized growth,"S. cerevisiae deletion strains, locus YNL250W, strain rad50, stronger effect = lower value",0.947
same,normalized growth,"S. cerevisiae deletion strains, locus YNL271C, strain bni1, stronger effect = lower value",0.993
same,normalized growth,"S. cerevisiae deletion strains, locus YNL298W, strain CLA4, stronger effect = lower value",0.929
same,normalized growth,"S. cerevisiae deletion strains, locus YNL307C, strain MCK1, stronger effect = lower value",0.707 (active)
same,normalized growth,"S. cerevisiae deletion strains, locus YNL322C, strain KRE1 (second series), stronger effect = lower value",1.01
same,normalized growth,"S. cerevisiae deletion strains, locus YNL322C, strain KRE1, stronger effect = lower value",0.924 (active)
same,normalized growth,"S. cerevisiae deletion strains, locus YNR049C, strain mso1, stronger effect = lower value",1.01
same,normalized growth,"S. cerevisiae deletion strains, locus YNR052C, strain pop2, stronger effect = lower value",0.861 (active)
same,normalized growth,"S. cerevisiae deletion strains, locus YOL006C, strain TOP1, stronger effect = lower value",0.572
same,normalized growth,"S. cerevisiae deletion strains, locus YOL012C, strain htz1",1.48
same,normalized growth,"S. cerevisiae deletion strains, locus YOL147C, strain pex11, stronger effect = lower value",0.91 (active)
same,normalized growth,"S. cerevisiae deletion strains, locus YOR001W, strain rrp6, stronger effect = lower value",0.8 (active)
same,normalized growth,"S. cerevisiae deletion strains, locus YOR061W, strain CKA2, stronger effect = lower value",0.907
same,normalized growth,"S. cerevisiae deletion strains, locus YOR069W, strain VPS5, stronger effect = lower value",0.962
same,normalized growth,"S. cerevisiae deletion strains, locus YOR070C, strain gyp1, stronger effect = lower value",0.81 (active)
same,normalized growth,"S. cerevisiae deletion strains, locus YOR080W, strain dia2, stronger effect = lower value",0.974
same,normalized growth,"S. cerevisiae deletion strains, locus YOR083W, strain WHI5, stronger effect = lower value",0.86 (active)
same,normalized growth,"S. cerevisiae deletion strains, locus YOR106W, strain vam3, stronger effect = lower value",0.89
same,normalized growth,"S. cerevisiae deletion strains, locus YOR136W, strain idh2, stronger effect = lower value",1.01
same,normalized growth,"S. cerevisiae deletion strains, locus YOR144C, strain elg1, stronger effect = lower value",0.987
same,normalized growth,"S. cerevisiae deletion strains, locus YOR184W, strain ser1, stronger effect = lower value",0.694 (active)
same,normalized growth,"S. cerevisiae deletion strains, locus YOR265W, strain rbl2, stronger effect = lower value",0.969
same,normalized growth,"S. cerevisiae deletion strains, locus YOR270C, strain vph1, stronger effect = lower value",0.578 (active)
same,normalized growth,"S. cerevisiae deletion strains, locus YOR290C, strain snf2, stronger effect = lower value",0.848 (active)
same,normalized growth,"S. cerevisiae deletion strains, locus YOR316C, strain cot1, stronger effect = lower value",1.04
same,normalized growth,"S. cerevisiae deletion strains, locus YPL051W, strain arl3, stronger effect = lower value",0.861 (active)
same,normalized growth,"S. cerevisiae deletion strains, locus YPL078C, strain atp4, stronger effect = lower value",0.864 (active)
same,normalized growth,"S. cerevisiae deletion strains, locus YPL106C, strain sse1, stronger effect = lower value",1.27 [resistant] (active)
same,normalized growth,"S. cerevisiae deletion strains, locus YPL240C, strain hsp82, stronger effect = lower value",1.01
same,normalized growth,"S. cerevisiae deletion strains, locus YPL241C, strain CIN2, stronger effect = lower value",1.02
same,normalized growth,"S. cerevisiae deletion strains, locus YPR119W, strain clb2, stronger effect = lower value",1.05
same,normalized growth,"S. cerevisiae deletion strains, locus YPR141C, strain kar3, stronger effect = lower value",1.06
same,normalized growth,"S. cerevisiae deletion strains, locus YPR163C, strain tif3, stronger effect = lower value",0.893 (active)
same,normalized growth,"S. cerevisiae deletion strains, locus YPR167C, strain met16, stronger effect = lower value",0.928
same,normalized growth,"S. cerevisiae deletion strains, strain wtn01, stronger effect = lower value",0.854 (active)
same,normalized growth,"S. cerevisiae strains, strain wild type, stronger effect = lower value",0.877 (active)
